Data on 13 compounds can be found in PubChem BioAssay (NCI).

Compounds without any hit were thinned out: in the full panel of roughly 83,000, 20% have a hit.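 Assay: single dose, 48 h. Readout: percent growth (0 = no net growth; negative = cell death). Active: <10.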 Values without a mark were called inactive. Active and inactive are the calls of the source.

Some test systems named below: NCI-H23 lung; NCI-H226 lung; NCI-H322M lung; HOP-62 NSCLC; NCI-H460 lung; HOP-92 NSCLC; NCI-H522 lung; A549/ATCC NSCLC; 786-0 renal; COLO 205 colon.
Holding throughout (test): NCI-60 one-dose screen, 48 h (100 = growth as untreated, 0 = no growth, -100 = all killed)
Common to all, as to conditions: 10 µM unless noted

Take `Cc1cc2c(cc1Cl)C(=O)/C(=C/c1ccc(F)cc1)O2`: the growth is 85.8% in the test on NCI-H23 lung; 84.3% with NCI-H226 lung; 99.6% with NCI-H322M lung; 93.7% in the test with HOP-62 NSCLC; 105% in the test with NCI-H460 lung; 93.4% with HOP-92 NSCLC. Besides, the growth in the test on NCI-H522 lung is 65.8%; in the test with A549/ATCC NSCLC, 103%; in the test on 786-0 renal, 89.8%; in the test on COLO 205 colon it was 119%.

For the compound `CN1C(=O)/C(=C/c2ccc(C(=O)Nc3ncc(Cc4ccc(Cl)cc4Cl)s3)cc2)SC1=S`, the growth with NCI-H23 lung was 42.8%; in the test on NCI-H226 lung, 51.8%; in the test on NCI-H322M lung, 47.1%; with HOP-62 NSCLC, 59.3%; in the test on NCI-H460 lung, 46.2%; in the test with HOP-92 NSCLC, 64.4%. Also, the growth was 19.2% in the test on NCI-H522 lung, 42.7% in the test on A549/ATCC NSCLC, 53.3% with 786-0 renal and 27.6% with COLO 205 colon.

`O=C(Nc1ccc(C(F)(F)F)cc1)Nc1ccc2oc(=O)ccc2c1`: the growth was 3.56% (active) in the test on NCI-H23 lung; 26.6% in the test with NCI-H226 lung; 41.1% with NCI-H322M lung; 50.1% with HOP-62 NSCLC; 15.9% in the test with NCI-H460 lung; -5.11% (active) in the test on HOP-92 NSCLC. Further, the growth is -10.4% (active) in the test on NCI-H522 lung, 14.1% with A549/ATCC NSCLC, 53.8% with 786-0 renal and -26.4% (active) with COLO 205 colon.

With `CN(C)CCCNC(=O)c1cc(NC(=O)c2cc(NC(=O)c3ccc(/C=C/c4ccccc4)cc3)cn2C)cn1C`, the growth was 43.9% with NCI-H23 lung; 50.3% in the test on NCI-H226 lung; 73.4% in the test with NCI-H322M lung; 74.1% with HOP-62 NSCLC; 19.5% with NCI-H460 lung; -1.72% (active) with HOP-92 NSCLC. Moreover, the growth is -16.4% (active) in the test on NCI-H522 lung, 35.7% in the test on A549/ATCC NSCLC, 42.3% in the test with 786-0 renal and 32% with COLO 205 colon.

In the case of `S=C(Nc1ccc(OCc2nc3ccccc3[nH]2)cc1)NC1CCCCC1`, the growth was 101% in the test on NCI-H23 lung; 105% with NCI-H226 lung; 106% in the test with NCI-H322M lung; 95.1% in the test on HOP-62 NSCLC; 125% with NCI-H460 lung; 109% in the test with HOP-92 NSCLC. Also, the growth with NCI-H522 lung is 51.7%; in the test with A549/ATCC NSCLC, 105%; in the test on 786-0 renal it was 93%; with COLO 205 colon it was 110%.

With `COc1cc(/C=C/C(=O)c2ccccc2)ccc1Oc1nc(Nc2ccc(F)cc2)nc(N(C)C)n1`, the growth in the test on NCI-H23 lung was 46.6%; in the test on NCI-H226 lung, 43%; in the test on NCI-H322M lung it was 61.2%; with HOP-62 NSCLC, 78.4%; in the test with NCI-H460 lung, 18.1%; in the test with HOP-92 NSCLC, 28.7%. Besides, the growth with NCI-H522 lung is 29.6%; with A549/ATCC NSCLC it was 52.8%; in the test with 786-0 renal, 39.6%; in the test with COLO 205 colon, 36.2%.

Take `CCN(CC)C(=O)N/C(N)=N/c1nc2ccccc2s1`: the growth was 34.5% in the test on NCI-H23 lung; 39.4% in the test with NCI-H226 lung; 81.4% in the test with NCI-H322M lung; 68.9% in the test with HOP-62 NSCLC; 67% in the test on NCI-H460 lung; 72.2% in the test with HOP-92 NSCLC. Also, the growth is 51.2% in the test with NCI-H522 lung, 62.9% in the test on A549/ATCC NSCLC, 63.2% with 786-0 renal and 86.4% in the test on COLO 205 colon.

Consider `O=C(N/N=C/c1ccc(-c2ccc(O)cc2)o1)c1[nH]c2ccc(Br)cc2c1-c1ccccc1`, for which the growth was 5.82% (active) in the test on NCI-H23 lung; 10.6% with NCI-H226 lung; 17.4% with NCI-H322M lung; -11.3% (active) in the test with HOP-62 NSCLC; -11.3% (active) in the test with NCI-H460 lung; -40.7% (active) in the test with HOP-92 NSCLC. Further, the growth is -45.9% (active) in the test with NCI-H522 lung, 11.2% in the test with A549/ATCC NSCLC, -16.7% (active) with 786-0 renal and -54.5% (active) in the test on COLO 205 colon.

With `COc1cc2c(c(OC)c1OC)C(=O)CC(c1cccc(NC(=O)[C@@H](N)CC(C)C)c1)O2` (stereo not given in full), the growth in the test with NCI-H23 lung is 102%; in the test on NCI-H226 lung, 94.3%; in the test with NCI-H322M lung, 111%; with HOP-62 NSCLC, 99%; in the test with NCI-H460 lung, 106%; in the test on HOP-92 NSCLC, 80.2%. In addition, the growth is 90% in the test with NCI-H522 lung, 93.1% in the test on A549/ATCC NSCLC, 96.4% with 786-0 renal and 118% in the test with COLO 205 colon.

Turning to `COc1cc(-c2ccc(/C=N/NC(=O)c3[nH]c4ccc(Br)cc4c3-c3ccccc3)o2)cc(OC)c1OC`, the growth was 53.9% with NCI-H23 lung; 49.6% in the test on NCI-H226 lung; 81.2% with NCI-H322M lung; 62.6% with HOP-62 NSCLC; 62.8% in the test with NCI-H460 lung; 61.7% in the test on HOP-92 NSCLC. Moreover, the growth in the test on NCI-H522 lung is 82.8%; with A549/ATCC NSCLC, 71.6%; in the test with 786-0 renal, 67.2%; in the test on COLO 205 colon, 94.7%.

Take `CC(C)c1sc(NC(=O)c2cc(NC(=O)c3cc(NC(=O)c4cscn4)cn3C)cn2C)nc1C(=O)NCCCN(C)C`: the growth in the test with NCI-H23 lung was -22.3% (active); with NCI-H226 lung, -54% (active); in the test with NCI-H322M lung it was 19.9%; with HOP-62 NSCLC, 16.1%; in the test on NCI-H460 lung, 89.9%; with HOP-92 NSCLC, -22.9% (active). For the same compound, the growth in the test with NCI-H522 lung was -74.8% (active); in the test on A549/ATCC NSCLC, 105%; in the test with 786-0 renal, 64.8%; in the test with COLO 205 colon it was -63% (active).

Regarding `O=c1[nH]c2ccccc2cc1CSc1cccc(Nc2nccc(-c3ccc4ccccc4c3)n2)c1`, the growth is 91.6% in the test on NCI-H23 lung; 80.7% in the test on NCI-H226 lung; 106% in the test on NCI-H322M lung; 95.3% with HOP-62 NSCLC; 98.8% with NCI-H460 lung; 117% with HOP-92 NSCLC. For the same compound, the growth with NCI-H522 lung was 79%; with A549/ATCC NSCLC it was 83.6%; with 786-0 renal, 75.2%; in the test with COLO 205 colon it was 102%.

As for `CC(=O)Nc1ccc(-c2cn(-c3cccc(C(=O)Nc4ccc(N5CCN(C)CC5)cc4)c3)nn2)cn1`, the growth with NCI-H23 lung was 67.4%; with NCI-H226 lung it was 69.1%; with NCI-H322M lung it was 96.2%; in the test on HOP-62 NSCLC, 60%; in the test on NCI-H460 lung, 90.4%; in the test on HOP-92 NSCLC it was 44.8%. Besides, the growth in the test on NCI-H522 lung is 91.8%; in the test on A549/ATCC NSCLC, 76.1%; with 786-0 renal it was 12.5%; in the test with COLO 205 colon, 72%.
